Test results: the OligoGym collection
Further: reference of the scale not given here.

What follows are sequences tested against SNRNP200 (assay: pooled miR-30 sensor sort-seq; sequence = guide strand). Conditions: shRNA.
TTGCAGAAGAACGTTGATCTTA gave a sensor-assay potency score (higher = more potent) of -0.0878.
For TACTTGACCAGATTGTTCTTGT, the sensor-assay potency score (higher = more potent) was 0.676.
Work on TATCTTGGTAAAGACTCTCAAA yielded a sensor-assay potency score (higher = more potent) of -1.23.
TTCACTAGCACATGGTATCTGG gave a sensor-assay potency score (higher = more potent) of -0.256.
Sequence TTCTTGAAGAAATCCTTCTTGG has a sensor-assay potency score (higher = more potent) of -0.674.
In the case of TTGAACTCAGAGGACAATGAGA, the sensor-assay potency score (higher = more potent) is reported as -0.903.
TTTCATTCTTTAGAACAGCTAG gave a sensor-assay potency score (higher = more potent) of 0.0872.
In the case of TGCACTGACAACTCCAACTTGG, the sensor-assay potency score (higher = more potent) is reported as -0.38.
In the case of AATATCGCTCGCATCAACCGGC, the sensor-assay potency score (higher = more potent) is reported as 0.041.
Work on TGTAATGAGGTGCTCGTCCTGG yielded a sensor-assay potency score (higher = more potent) of -0.352.
Sequence TTGTTCTCAATGGTCTTGGTGA has a sensor-assay potency score (higher = more potent) of -0.0384.
Work on TACAGTGTTAAACACCTGGGTC yielded a sensor-assay potency score (higher = more potent) of -1.05.

The sequences below were run against SNRNP70 in the same assay as above. Conditions: shRNA.
With TCCTCTTCTGGTACCACCGAGG the sensor-assay potency score (higher = more potent) was -1.82.
In the case of TAAGCTCTGTCTCCACTTCTTG, the sensor-assay potency score (higher = more potent) is reported as -0.943.
Sequence TTAAGCTCTGTCTCCACTTCTT has a sensor-assay potency score (higher = more potent) of -0.388.
TTGCTGTCGCCGCTCAATCTTT was tested, and the sensor-assay potency score (higher = more potent) was -1.5.
For TAGCGGGAGGTGTCATCGCGGC, the sensor-assay potency score (higher = more potent) was -0.939.
TTCATGTGGCAGTTTCTCCAGG was tested, and the sensor-assay potency score (higher = more potent) was -0.18.
In the case of TCGCTCGTGTTCGTACTCGATG, the sensor-assay potency score (higher = more potent) is reported as -1.13.
TATTCTTTTGATAGGTCCGTAC showed a sensor-assay potency score (higher = more potent) of -0.682.
AATCTTCTTGCCATCTGCGTGT gave a sensor-assay potency score (higher = more potent) of -0.116.
